The target in experiment [1] is High affinity nerve growth factor receptor (Homo sapiens) (UniProt P04629). The following applies: at 1 µM.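 Further: each value is the mean percent inhibition of TRKA.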
Experiment [2] addresses BDNF/NT-3 growth factors receptor (Homo sapiens) (UniProt Q16620). The following applies: at 0.1 µM.
Experiment [3] shares this target. The following applies: at 1 µM.
Experiment [4] deals with NT-3 growth factor receptor (Homo sapiens) (UniProt Q16288). The following applies: at 0.1 µM.
Experiment [5] has the same target. Conditions: at 1 µM.
Experiment [6] addresses T1, Tyrosine-protein kinase TXK (Homo sapiens) (UniProt P42681).
T1 sequence (whole entry): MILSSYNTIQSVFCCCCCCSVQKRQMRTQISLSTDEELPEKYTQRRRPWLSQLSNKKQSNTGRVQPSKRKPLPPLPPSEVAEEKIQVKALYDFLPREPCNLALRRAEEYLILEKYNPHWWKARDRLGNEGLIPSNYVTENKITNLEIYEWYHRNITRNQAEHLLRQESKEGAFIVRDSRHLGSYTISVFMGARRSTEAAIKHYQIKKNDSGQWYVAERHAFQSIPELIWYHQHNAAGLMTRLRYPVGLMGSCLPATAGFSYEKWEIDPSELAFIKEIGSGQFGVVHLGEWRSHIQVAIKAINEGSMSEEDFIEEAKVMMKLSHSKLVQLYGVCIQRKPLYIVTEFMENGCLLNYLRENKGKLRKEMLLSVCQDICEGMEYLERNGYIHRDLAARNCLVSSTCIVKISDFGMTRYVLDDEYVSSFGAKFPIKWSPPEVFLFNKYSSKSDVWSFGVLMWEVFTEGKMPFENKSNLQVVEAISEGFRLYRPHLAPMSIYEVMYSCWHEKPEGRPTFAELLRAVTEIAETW
The following applies: at 0.1 µM.

Experiment [7] deals with T1, Tyrosine-protein kinase TXK (Homo sapiens). The following applies: at 1 µM.
Experiment [8] addresses Non-receptor tyrosine-protein kinase TYK2 (Homo sapiens) (UniProt P29597). The following applies: at 0.1 µM.
The target in experiment [9] is T2, Dual specificity protein kinase TTK (Homo sapiens) (UniProt P33981).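 Further: reported figures are mean TTK inhibition at 1 µM.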
T2 sequence (whole entry): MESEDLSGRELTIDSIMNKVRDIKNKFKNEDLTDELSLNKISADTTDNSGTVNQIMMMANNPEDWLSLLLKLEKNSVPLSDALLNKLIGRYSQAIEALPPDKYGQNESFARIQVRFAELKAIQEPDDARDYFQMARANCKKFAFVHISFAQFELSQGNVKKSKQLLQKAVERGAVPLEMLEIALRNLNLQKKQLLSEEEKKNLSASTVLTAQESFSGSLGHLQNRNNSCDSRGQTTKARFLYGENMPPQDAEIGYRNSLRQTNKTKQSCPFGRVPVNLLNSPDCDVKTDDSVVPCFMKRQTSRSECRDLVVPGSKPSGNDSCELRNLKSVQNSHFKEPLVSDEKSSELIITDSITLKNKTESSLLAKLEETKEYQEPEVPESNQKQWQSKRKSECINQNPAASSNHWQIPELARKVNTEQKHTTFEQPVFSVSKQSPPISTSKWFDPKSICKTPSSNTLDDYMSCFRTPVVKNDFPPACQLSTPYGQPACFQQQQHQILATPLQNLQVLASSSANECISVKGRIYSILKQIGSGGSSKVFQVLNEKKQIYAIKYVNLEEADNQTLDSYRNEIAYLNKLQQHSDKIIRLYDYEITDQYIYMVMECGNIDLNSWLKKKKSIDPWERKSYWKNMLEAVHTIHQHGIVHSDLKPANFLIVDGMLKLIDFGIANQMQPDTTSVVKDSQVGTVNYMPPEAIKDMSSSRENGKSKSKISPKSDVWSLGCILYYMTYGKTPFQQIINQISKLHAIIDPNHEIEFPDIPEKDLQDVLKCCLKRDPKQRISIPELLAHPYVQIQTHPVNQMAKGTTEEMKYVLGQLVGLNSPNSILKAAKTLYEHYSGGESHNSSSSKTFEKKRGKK
Conditions: at 1 µM.

Experiment [10] concerns the target T3, Aurora kinase A (Homo sapiens) (UniProt O14965).
T3 sequence (whole entry): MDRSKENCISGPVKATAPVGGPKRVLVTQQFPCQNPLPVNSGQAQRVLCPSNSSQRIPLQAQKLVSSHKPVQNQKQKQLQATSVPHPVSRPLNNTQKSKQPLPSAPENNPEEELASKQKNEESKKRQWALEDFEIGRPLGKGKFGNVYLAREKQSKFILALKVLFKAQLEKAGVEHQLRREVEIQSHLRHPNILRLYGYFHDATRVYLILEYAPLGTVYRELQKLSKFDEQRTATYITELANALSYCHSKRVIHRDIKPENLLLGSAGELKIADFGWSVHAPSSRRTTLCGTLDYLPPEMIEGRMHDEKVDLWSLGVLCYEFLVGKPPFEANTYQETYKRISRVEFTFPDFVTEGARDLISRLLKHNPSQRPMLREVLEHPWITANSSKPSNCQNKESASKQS
The following applies: at 0.1 µM.

Experiment [11] deals with T3, Aurora kinase A (Homo sapiens). Conditions: at 1 µM.
The target in experiment [12] is Aurora kinase B (Homo sapiens) (UniProt Q96GD4). Conditions: at 0.1 µM.
Experiment [13] shares this target. Conditions: at 1 µM.
Experiment [14] has as its target T4, Aurora kinase C (Homo sapiens) (UniProt Q9UQB9).
T4 sequence (whole entry): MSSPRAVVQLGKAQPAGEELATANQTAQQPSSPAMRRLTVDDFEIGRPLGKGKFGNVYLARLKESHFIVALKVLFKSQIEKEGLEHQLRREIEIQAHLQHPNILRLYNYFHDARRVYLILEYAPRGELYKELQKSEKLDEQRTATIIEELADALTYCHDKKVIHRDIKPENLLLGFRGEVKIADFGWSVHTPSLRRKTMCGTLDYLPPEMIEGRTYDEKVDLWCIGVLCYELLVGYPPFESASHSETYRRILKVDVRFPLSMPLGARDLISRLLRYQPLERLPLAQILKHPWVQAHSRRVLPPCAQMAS
The following applies: at 0.1 µM.

Experiment [15] concerns the target T4, Aurora kinase C (Homo sapiens). The following applies: at 1 µM.
The target of experiment [16] is Serine/threonine-protein kinase 10 (Homo sapiens) (UniProt O94804). The following applies: at 0.1 µM.
Experiment [17] shares this target. The following applies: at 1 µM.
Experiment [18] has as its target T5, Mitogen-activated protein kinase kinase kinase kinase 2 (Homo sapiens) (UniProt Q12851).
T5 sequence (whole entry): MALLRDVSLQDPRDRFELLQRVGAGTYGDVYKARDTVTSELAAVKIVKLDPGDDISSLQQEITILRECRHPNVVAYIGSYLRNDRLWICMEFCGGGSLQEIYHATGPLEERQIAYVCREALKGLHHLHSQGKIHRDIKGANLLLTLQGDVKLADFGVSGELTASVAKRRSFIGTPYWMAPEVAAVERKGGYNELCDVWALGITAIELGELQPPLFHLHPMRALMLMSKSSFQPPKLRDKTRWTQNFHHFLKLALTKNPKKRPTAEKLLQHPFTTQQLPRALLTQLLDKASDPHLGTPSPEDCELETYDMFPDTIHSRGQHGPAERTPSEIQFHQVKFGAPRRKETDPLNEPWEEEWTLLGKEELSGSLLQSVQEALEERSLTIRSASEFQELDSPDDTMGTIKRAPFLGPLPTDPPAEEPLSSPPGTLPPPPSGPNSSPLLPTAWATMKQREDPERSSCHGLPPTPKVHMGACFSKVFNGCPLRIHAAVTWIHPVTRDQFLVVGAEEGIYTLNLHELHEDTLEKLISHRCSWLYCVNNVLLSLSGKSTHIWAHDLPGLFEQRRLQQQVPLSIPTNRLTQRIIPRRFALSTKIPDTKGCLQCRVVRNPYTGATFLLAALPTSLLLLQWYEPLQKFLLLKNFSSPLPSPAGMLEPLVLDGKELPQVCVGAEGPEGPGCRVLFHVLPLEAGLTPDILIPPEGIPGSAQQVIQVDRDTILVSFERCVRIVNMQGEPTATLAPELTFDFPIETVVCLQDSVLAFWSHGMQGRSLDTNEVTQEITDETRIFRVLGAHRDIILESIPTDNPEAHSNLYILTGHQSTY
The following applies: at 0.1 µM.

The target of experiment [19] is T5, Mitogen-activated protein kinase kinase kinase kinase 2 (Homo sapiens). The following applies: at 1 µM.
The target in experiment [20] is Mitogen-activated protein kinase kinase kinase kinase 4 (Homo sapiens) (UniProt O95819). Conditions: at 0.1 µM.
Chain of Mitogen-activated protein kinase kinase kinase kinase 4 (Homo sapiens) (O95819 2-1239 limits assumed): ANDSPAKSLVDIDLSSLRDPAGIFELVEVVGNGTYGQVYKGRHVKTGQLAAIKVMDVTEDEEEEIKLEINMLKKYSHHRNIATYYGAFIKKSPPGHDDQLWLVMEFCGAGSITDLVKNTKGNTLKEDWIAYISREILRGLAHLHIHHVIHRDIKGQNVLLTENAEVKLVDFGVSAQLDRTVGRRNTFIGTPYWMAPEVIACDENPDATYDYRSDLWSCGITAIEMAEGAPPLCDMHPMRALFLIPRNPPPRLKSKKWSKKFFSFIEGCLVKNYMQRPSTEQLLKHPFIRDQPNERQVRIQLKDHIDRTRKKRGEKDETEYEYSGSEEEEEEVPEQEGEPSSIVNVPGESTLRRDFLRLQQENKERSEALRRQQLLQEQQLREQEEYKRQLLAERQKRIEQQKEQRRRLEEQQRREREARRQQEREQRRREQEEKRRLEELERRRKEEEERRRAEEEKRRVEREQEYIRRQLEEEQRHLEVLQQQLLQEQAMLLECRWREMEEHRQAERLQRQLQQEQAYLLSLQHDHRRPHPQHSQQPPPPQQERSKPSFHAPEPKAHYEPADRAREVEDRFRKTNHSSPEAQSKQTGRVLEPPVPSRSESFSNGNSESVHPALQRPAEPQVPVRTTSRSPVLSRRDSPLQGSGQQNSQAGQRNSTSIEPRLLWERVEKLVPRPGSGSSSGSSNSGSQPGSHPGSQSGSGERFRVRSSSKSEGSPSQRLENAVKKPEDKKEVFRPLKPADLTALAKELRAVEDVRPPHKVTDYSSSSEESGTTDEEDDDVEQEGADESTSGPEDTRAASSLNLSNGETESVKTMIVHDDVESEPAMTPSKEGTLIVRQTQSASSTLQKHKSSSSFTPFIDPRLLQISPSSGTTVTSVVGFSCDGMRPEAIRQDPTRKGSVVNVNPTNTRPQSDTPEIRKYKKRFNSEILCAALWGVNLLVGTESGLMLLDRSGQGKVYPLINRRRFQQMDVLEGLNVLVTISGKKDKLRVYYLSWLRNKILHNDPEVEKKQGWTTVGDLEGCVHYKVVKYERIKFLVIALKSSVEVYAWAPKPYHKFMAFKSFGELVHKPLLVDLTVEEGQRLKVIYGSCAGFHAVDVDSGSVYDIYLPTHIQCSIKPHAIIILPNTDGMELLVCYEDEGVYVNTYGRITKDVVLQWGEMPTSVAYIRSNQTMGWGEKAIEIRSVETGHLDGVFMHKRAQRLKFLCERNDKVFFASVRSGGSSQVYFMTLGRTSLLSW

Chain of NT-3 growth factor receptor (Homo sapiens) (Q16288 32-839 limits assumed): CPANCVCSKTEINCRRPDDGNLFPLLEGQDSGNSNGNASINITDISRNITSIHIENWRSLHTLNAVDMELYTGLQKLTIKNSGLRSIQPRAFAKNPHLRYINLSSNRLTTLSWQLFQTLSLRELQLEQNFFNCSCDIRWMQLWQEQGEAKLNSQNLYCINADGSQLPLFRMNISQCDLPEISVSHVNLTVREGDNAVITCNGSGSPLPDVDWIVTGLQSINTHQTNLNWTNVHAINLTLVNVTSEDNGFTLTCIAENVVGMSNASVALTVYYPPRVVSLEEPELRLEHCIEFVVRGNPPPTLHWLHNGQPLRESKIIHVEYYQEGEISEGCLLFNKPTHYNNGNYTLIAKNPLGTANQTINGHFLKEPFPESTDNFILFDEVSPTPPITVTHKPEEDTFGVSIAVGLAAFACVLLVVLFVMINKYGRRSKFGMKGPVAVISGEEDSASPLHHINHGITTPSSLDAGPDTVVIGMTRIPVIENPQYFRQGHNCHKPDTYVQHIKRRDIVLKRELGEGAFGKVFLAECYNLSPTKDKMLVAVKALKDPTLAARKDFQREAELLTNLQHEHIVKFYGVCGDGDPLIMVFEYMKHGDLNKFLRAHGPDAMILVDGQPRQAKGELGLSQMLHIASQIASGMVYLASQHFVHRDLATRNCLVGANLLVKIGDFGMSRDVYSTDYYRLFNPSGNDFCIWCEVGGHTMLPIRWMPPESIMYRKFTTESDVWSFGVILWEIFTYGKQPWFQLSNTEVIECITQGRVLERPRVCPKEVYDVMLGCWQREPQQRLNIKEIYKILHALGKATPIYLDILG
Chain of High affinity nerve growth factor receptor (Homo sapiens) (P04629 33-796 limits assumed): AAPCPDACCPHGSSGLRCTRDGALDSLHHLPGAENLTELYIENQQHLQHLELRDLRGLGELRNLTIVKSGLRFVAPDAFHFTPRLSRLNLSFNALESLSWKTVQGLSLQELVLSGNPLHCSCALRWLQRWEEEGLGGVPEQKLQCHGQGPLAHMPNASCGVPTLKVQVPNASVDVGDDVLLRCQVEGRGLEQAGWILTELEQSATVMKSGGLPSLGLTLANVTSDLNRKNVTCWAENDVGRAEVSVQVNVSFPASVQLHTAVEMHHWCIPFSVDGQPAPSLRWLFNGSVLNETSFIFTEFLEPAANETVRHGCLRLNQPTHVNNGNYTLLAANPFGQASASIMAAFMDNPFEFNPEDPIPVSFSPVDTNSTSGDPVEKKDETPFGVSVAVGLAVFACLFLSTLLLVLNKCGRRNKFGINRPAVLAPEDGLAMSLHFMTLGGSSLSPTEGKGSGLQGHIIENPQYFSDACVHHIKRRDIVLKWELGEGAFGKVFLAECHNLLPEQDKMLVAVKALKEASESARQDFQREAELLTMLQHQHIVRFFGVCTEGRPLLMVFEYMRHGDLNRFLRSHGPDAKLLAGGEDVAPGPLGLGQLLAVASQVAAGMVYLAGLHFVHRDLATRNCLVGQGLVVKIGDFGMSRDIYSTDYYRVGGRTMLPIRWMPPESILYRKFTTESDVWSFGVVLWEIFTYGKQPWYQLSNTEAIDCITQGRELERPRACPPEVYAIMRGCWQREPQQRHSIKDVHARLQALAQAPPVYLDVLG
Chain of Non-receptor tyrosine-protein kinase TYK2 (Homo sapiens) (P29597 whole entry): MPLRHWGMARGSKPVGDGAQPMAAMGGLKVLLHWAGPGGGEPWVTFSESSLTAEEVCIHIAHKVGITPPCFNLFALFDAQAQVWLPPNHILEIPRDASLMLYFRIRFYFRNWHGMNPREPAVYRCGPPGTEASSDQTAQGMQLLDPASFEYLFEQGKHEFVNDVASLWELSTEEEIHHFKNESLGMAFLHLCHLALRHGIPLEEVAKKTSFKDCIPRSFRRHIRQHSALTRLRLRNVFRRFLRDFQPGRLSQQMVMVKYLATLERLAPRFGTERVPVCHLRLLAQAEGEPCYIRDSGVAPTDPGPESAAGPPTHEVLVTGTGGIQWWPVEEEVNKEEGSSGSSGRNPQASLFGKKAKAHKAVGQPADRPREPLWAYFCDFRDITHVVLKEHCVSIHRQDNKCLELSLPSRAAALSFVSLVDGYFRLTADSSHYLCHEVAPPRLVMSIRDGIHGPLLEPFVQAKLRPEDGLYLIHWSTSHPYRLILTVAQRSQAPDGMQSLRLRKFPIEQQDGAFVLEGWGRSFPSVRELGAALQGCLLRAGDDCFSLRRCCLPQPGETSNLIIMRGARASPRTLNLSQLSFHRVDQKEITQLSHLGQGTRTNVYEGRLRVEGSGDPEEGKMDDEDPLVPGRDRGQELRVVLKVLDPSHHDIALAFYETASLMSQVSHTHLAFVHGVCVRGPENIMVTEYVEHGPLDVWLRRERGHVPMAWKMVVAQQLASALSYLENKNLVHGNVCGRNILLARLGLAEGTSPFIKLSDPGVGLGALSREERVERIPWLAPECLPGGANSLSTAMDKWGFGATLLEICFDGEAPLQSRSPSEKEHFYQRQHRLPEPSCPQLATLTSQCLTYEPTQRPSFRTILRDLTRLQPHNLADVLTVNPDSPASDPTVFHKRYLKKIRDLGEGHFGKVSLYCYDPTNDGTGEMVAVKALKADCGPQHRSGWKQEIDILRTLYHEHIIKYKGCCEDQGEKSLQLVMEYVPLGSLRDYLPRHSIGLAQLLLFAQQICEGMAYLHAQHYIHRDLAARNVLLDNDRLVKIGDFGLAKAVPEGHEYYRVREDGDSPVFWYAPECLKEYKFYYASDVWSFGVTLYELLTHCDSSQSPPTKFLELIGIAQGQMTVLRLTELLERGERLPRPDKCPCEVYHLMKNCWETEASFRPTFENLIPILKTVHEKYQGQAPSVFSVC
Chain of BDNF/NT-3 growth factors receptor (Homo sapiens) (Q16620 32-822 limits assumed): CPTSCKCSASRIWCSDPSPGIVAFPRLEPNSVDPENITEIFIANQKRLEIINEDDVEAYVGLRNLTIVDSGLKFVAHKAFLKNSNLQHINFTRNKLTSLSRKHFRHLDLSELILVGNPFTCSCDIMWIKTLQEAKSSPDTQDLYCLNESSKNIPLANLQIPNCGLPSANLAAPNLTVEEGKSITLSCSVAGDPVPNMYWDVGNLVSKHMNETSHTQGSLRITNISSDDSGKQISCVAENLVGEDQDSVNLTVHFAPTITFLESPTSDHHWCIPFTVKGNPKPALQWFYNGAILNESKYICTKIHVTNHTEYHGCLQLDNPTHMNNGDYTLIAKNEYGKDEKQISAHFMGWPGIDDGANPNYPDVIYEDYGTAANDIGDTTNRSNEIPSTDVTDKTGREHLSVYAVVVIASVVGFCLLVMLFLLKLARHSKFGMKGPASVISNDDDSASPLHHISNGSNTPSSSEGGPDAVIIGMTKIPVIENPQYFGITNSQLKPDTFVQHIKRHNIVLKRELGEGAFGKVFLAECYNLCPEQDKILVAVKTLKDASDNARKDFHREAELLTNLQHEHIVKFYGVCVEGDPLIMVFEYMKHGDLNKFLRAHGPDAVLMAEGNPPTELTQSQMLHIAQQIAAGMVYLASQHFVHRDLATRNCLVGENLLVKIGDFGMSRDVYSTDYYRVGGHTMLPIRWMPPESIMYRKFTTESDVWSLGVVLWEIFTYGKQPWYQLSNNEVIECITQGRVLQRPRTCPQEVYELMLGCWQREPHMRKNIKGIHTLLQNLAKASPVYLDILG

Turning to `O=C(Nc1n[nH]c2cc(-c3ccc(F)cc3)ccc12)C1CC1`, the inhibition in [1] came out at 4.23%; in experiment [2], 2.53%; in [3] it was 5.87%; in experiment [4], 2.91%; in experiment [5] it was 7.26%; in [6], 2.11%. Moreover, the inhibition is 3.11% in [7]; -5.76% in experiment [8]; 3.14% in experiment [9]; 2.98% in experiment [10]; 12.8% in [11]; 2.7% in experiment [12]. The inhibition stood at 6.25% in experiment [13]; 0.6% in experiment [14]; 6.95% in [15]; 3.84% in experiment [16]; 8.91% in [17]; 1.48% in [18]. For the same molecule, the values for the inhibition in [19] and in experiment [20] were 5.08% and 20.1%, respectively.
Take `Nc1nc(-c2ccc(F)cc2)c(-c2ccc3ncccc3n2)s1`: the inhibition in experiment [1] is 4.77%; in experiment [2], 4.19%; in [3], 3.45%; in experiment [4], 3.72%; in [5], 5.31%; in experiment [6] it was 3.19%. Also, the inhibition in [7] is 6%; in experiment [8] it was -2.9%; in experiment [9] it was 7.77%; in experiment [10], 4.14%; in experiment [11] it was 10.6%; in experiment [12], 6.06%. The inhibition in experiment [13] was 7.91%; in experiment [14], 2.74%; in experiment [15] it was -0.03%; in experiment [16] it was 5.75%; in experiment [17], 10.1%; in experiment [18], 2.4%. In addition, the inhibition was determined as 3.82% in [19] and 17.7% in experiment [20].
For the molecule `COc1cc2ncn(-c3cc(OCc4ccccc4C(F)(F)F)c(C(=O)N(C)C)s3)c2cc1OC`, the inhibition in experiment [1] is 8.1%; in experiment [2], -0.07%; in [3], 7.43%; in experiment [4], 5.43%; in experiment [5] it was 16.2%; in experiment [6], 1.47%. Besides, the inhibition in [7] was 3.4%; in experiment [8], -4.64%; in [9], 10.4%; in experiment [10] it was 0.68%; in [11] it was 9.82%; in [12], 5.54%. The inhibition turned out to be 31.1% in [13]; 3.22% in [14]; 46.2% in [15]; 12.9% in experiment [16]; 55.8% in [17]; 0.57% in [18]. Moreover, the figures for the inhibition in experiment [19] and in [20] were 2.23% and 0.42%, respectively.
For `FC(F)(F)c1cccc(-c2nn3ncccc3c2-c2ccnc(Nc3ccc4c(c3)OCCO4)n2)c1`, the inhibition in experiment [1] turned out to be 3.48%; in experiment [2], 1.94%; in [3] it was 3.39%; in experiment [4], 0.62%; in experiment [5], 3.72%; in [6], 3.11%. In addition, the inhibition in [7] was 9%; in experiment [8] it was -2.27%; in [9] it was 14.6%; in experiment [10], 2.64%; in experiment [11], 24.7%; in experiment [12], 4.28%. In addition, the inhibition worked out at 12.4% in experiment [13]; 1.81% in [14]; 19.9% in [15]; 3.84% in experiment [16]; 19.8% in experiment [17]; 1.35% in experiment [18]. Moreover, the inhibition in experiment [19] was 12.2%; in experiment [20] it was 7.12%.
In the case of `N#Cc1c(NC(=O)CN2CCOCC2)sc2c1CCCC2`, the inhibition came to 0.84% in experiment [1]; 2.29% in experiment [2]; 4.03% in experiment [3]; 2.17% in experiment [4]; 2.8% in experiment [5]; 2.2% in [6]. Besides, the inhibition was 3.56% in [7]; -1.25% in experiment [8]; 12.8% in experiment [9]; 2.73% in experiment [10]; 8.53% in [11]; 4.66% in experiment [12]. Besides, the inhibition in [13] was 10.7%; in [14] it was 2.31%; in experiment [15], -1.84%; in experiment [16], 5.94%; in experiment [17], 6.99%; in experiment [18], 1.71%. Further, the inhibition in experiment [19] was 2.67%; in experiment [20], 10.5%.
As for `CNC(=O)c1cccc(C#Cc2cncnc2Nc2ccc(OCc3cccc(F)c3)c(Cl)c2)c1`, the inhibition in experiment [1] is 0.53%; in [2] it was 2.25%; in experiment [3] it was 1.08%; in experiment [4], 0.94%; in experiment [5], 2.86%; in [6] it was 1.86%. Further, the inhibition in experiment [7] was 3.33%; in experiment [8], -0.77%; in [9] it was 9.1%; in [10], 2.9%; in [11], 11.8%; in experiment [12], -0.67%. Besides, the inhibition was 4.77% in experiment [13]; 1.94% in experiment [14]; -5.97% in [15]; 0% in experiment [16]; 4.51% in [17]; -1.31% in [18]. The inhibition in [19] is 0.34%; in experiment [20] it was -0.86%.
Consider `Cc1ccc2c(-c3ccnc(Nc4ccccc4)n3)c(-c3ccc(F)cc3)nn2n1`, for which the inhibition in [1] stood at 31.6%; in experiment [2], 5.12%; in experiment [3], 20.2%; in [4], 4.3%; in experiment [5], 11.8%; in experiment [6] it was 8.09%. The inhibition was 31.4% in experiment [7]; -4.65% in experiment [8]; 6.11% in experiment [9]; 3.75% in [10]; 16.4% in experiment [11]; -4.16% in experiment [12]. The inhibition in experiment [13] amounted to 12.9%; in experiment [14], 2.67%; in experiment [15], 25.2%; in [16], 7.71%; in experiment [17], 22.8%; in experiment [18], 0.67%. Further, the figures for the inhibition in experiment [19] and in [20] were 3.98% and 12.3%, respectively.

These data come from ChEMBL document CHEMBL1961873, “Compounds: GSK PKIS; Assays: Nanosyn kinase panel” (2012).
